Laboratory results taken from the supplement of paper PMC4166925.
± gives the standard deviation of the averaged measurements. Over roughly 33,000 sequences, “E-score (dimensionless, -0.5 to 0.5)” has its median near -0.049; the highest 2% begin near 0.37. Many of the other results were omitted from the sample, so the highest values are more common in it than they were.

What follows are sequences tested on T1, PmTbr T-box DNA-binding domain (GST fusion) (assay: PBM E-score of 8-mer (E-score (dimensionless, -0.5 to 0.5)); Tbr is Tbrain of the sea star Patiria miniata (Pm) or the sea urchin Strongylocentrotus purpuratus (Sp); higher = stronger binding preference). Settings: the construct has about 5 more residues each side.
T1 sequence: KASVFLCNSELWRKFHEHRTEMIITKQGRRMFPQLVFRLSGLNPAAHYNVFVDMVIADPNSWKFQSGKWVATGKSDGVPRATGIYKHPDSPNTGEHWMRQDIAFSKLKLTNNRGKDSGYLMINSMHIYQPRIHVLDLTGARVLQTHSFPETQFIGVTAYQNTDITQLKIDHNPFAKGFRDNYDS
How it was run: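 Primer extension turned Universal Agilent oligonucleotide arrays double-stranded. They were incubated with 200 nM protein in PBS (pH 7.5); the protein was a GST-fused Tbr T-box DNA-binding domain expressed in BL21 E. coli at 20 °C and purified on glutathione. Every ungapped 8-mer was scored from the scanned, quantified probe intensities, and the Universal PBM Analysis Suite gave each an enrichment E-score averaged over duplicate arrays.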

Sequence | PBM E-score of 8-mer
AGTGCTAC | 0.276 ± 0.031
CTGTTATA | 0.184 ± 0.016
AACACTCG | 0.237 ± 0.037
ACGTGTTA | 0.442 ± 0.015
CACCAATA | 0.224 ± 0.056
AGGTGCTG | 0.414 ± 0.019
ACACCTAA | 0.463 ± 0.0018
GGAGATTA | -0.0891 ± 0.063
CGCTACCA | 0.243 ± 0.024
ACCCTCAA | 0.0906 ± 0.052
ATGAGAAC | -0.0696 ± 0.046
TATTGGGA | -0.222 ± 0.0037
AGTGTGGA | 0.354 ± 0.0036
AACCTACC | -0.0696 ± 0.071
CTGACAAC | 0.257 ± 0.012
ATGTGAGC | 0.0849 ± 0.0062
GAGAGATA | -0.0805 ± 0.045
AAACCTTG | -0.132 ± 0.0072
ATGACCAT | -0.23 ± 0.0083
CAGACACC | 0.355 ± 0.0066
CGCCTAAG | 0.0221 ± 0.02
GACCTTGA | -0.166 ± 0.025
CCTCGCAG | 0.0735 ± 0.061
CTAGGTAA | -0.173 ± 0.055

Sequence | PBM E-score of 8-mer
CCAAGTGA | 0.146 ± 0.01
AGACGCTG | -0.078 ± 0.052
ACACTTCT | 0.4266 ± 0.0042
AATAAGGT | 0.0297 ± 0.12
ACAACTGA | 0.172 ± 0.019
CTGCTCAA | -0.0839 ± 0.036
AGACCCCT | -0.245 ± 0.086
ACTAGGTG | 0.425 ± 0.012
GACACTCC | 0.336 ± 0.029
GCTAGCAA | 0.144 ± 0.015
ATGTCAGA | -0.162 ± 0.069
AACTGAGT | -0.0725 ± 0.037
ACTTCACG | 0.262 ± 0.038
CTTCTCGC | 0.229 ± 0.027
ATTAAGTC | -0.233 ± 0.059
CCGCTAAC | 0.169 ± 0.038
AATTCACG | 0.365 ± 0.0071
ACACCCAG | 0.339 ± 0.021
GAGTTGCC | 0.0293 ± 0.068
AGGACCAC | -0.253 ± 0.12
ACGCATTC | 0.0134 ± 0.0026
ACCAGGTC | -0.101 ± 0.039
AAAGGTCC | 0.011 ± 0.046
AAACATTC | -0.0525 ± 0.037

Sequence | PBM E-score of 8-mer
ACTTGTGG | 0.196 ± 0.014
ACTCTTTC | -0.00346 ± 0.013
ATGTGCTC | -0.297 ± 0.012
GCTGTCAA | 0.323 ± 0.014
CTCGCGCC | 0.401 ± 0.013
GTGCGAAC | 0.4794 ± 0.0017
ACACTTCC | 0.428 ± 0.016
CACTTAAA | 0.158 ± 0.01
ATAAGGTG | 0.387 ± 0.0095
CCAGTTCA | -0.052 ± 0.044
ATGCGATA | 0.0765 ± 0.014
ACCCTCAG | 0.0121 ± 0.00031
GTGCGACA | 0.412 ± 0.021
CTGACACC | 0.464 ± 0.0063
ATTGACAA | 0.304 ± 0.043
ATCCCGCG | -0.042 ± 0.095
ACAGAGGC | 0.0769 ± 0.02
CGTGACAC | 0.398 ± 0.02
GCTCGCAC | 0.42 ± 0.025
AAAGGCAC | -0.0325 ± 0.013
GTGCCAAA | 0.421 ± 0.017
TAGTGACA | 0.398 ± 0.0059
CACCAGTA | 0.132 ± 0.018
ATCGCTTC | 0.0264 ± 0.017

Sequence | PBM E-score of 8-mer
GATTCAGA | -0.206 ± 0.0085
AAGCGCGA | 0.375 ± 0.017
AAAAGTGC | 0.2475 ± 0.00082
GACACGGC | 0.187 ± 0.038
CCACAACA | 0.203 ± 0.049
ACACCTAC | 0.4763 ± 0.0017
ACCGACAC | 0.391 ± 0.02
CCCACCAA | -0.112 ± 0.048
CTATCACA | 0.305 ± 0.009
AGGTGATG | 0.4179 ± 0.0014
CTCTTTTA | 0.105 ± 0.092
GGCGCTAA | 0.426 ± 0.0098
CGGAAGGA | -0.209 ± 0.012
AGTTGTGG | 0.122 ± 0.039
ATAGTGTA | 0.0192 ± 0.0016
CGTTGTGA | 0.2 ± 0.0095
CCACCACA | 0.117 ± 0.02
GTGTTATA | 0.426 ± 0.013
CGAGTTAG | -0.0558 ± 0.052
CAGGTGAA | 0.1748 ± 0.0016
CTTGTTAA | 0.236 ± 0.09
ACTAGCAA | 0.00762 ± 0.0026
TCACTTCA | 0.186 ± 0.021
ACTAGCAG | -0.0294 ± 0.074

Sequence | PBM E-score of 8-mer
CTGTGAGA | 0.314 ± 0.0081
GTGTGAGA | 0.4583 ± 0.0027
GTGTTAGA | 0.419 ± 0.0094
ACCCCTCT | -0.0694 ± 0.019
GAACACTC | 0.0811 ± 0.024
TATGAGAA | -0.274 ± 0.048
AGTGGAAT | -0.0212 ± 0.05
CATCAAAG | -0.0524 ± 0.035
GACCTTCC | 0.0338 ± 0.01
CCGCTATC | 0.177 ± 0.0022
CGCGAAAA | 0.359 ± 0.019
CGTGTCGC | 0.295 ± 0.023
CACTAGGG | -0.15 ± 0.031
ATTGTCAG | 0.134 ± 0.026
CACCTGAC | 0.387 ± 0.018
ATTCGCAC | 0.4784 ± 0.002
CAGTGGAG | -0.068 ± 0.012
ACTTAAGA | -0.0828 ± 0.02
GAGAACCC | -0.0803 ± 0.011
AAACCTAG | 0.113 ± 0.032
CGCTAACG | 0.3714 ± 0.0037
CAGAAGTA | -0.223 ± 0.0053
AGGTGGTG | 0.385 ± 0.042
ATTAGAAG | -0.226 ± 0.053

Sequence | PBM E-score of 8-mer
GGAGAGCC | -0.27 ± 0.039
AATTGGGA | -0.0137 ± 0.033
AGGTGTAT | 0.328 ± 0.0044
AACACGCT | 0.197 ± 0.011
ACTCACAG | 0.314 ± 0.043
AATGCGAT | 0.024 ± 0.0098
GCCTCTTA | -0.0658 ± 0.019
ATGAGGTA | -0.093 ± 0.027
GGTGTGAC | 0.4864 ± 0.0033
ATTGGCAG | 0.0761 ± 0.012
CCTTTGGC | 0.0109 ± 0.046
ACCCCCCT | -0.152 ± 0.11
ATTAGGTA | -0.131 ± 0.0089
GGTGTTTA | 0.399 ± 0.015
ACACCTTA | 0.4762 ± 0.00075
AACCTGAG | 0.0264 ± 0.17
CGGAAAAA | -0.0583 ± 0.12
ACTGTTAT | 0.0989 ± 0.046
ATTCTCGG | -0.082 ± 0.071
CGTCACAG | 0.243 ± 0.014
GCCACTTA | 0.232 ± 0.021
